Test results as given in ChEMBL document CHEMBL3988442, “University of Dundee, Small-Polar-MMV Screening Library” (2021).
For part of these data: Measured potencies and affinities stand elsewhere.

Experiments:
Design in all cases: scale not given: direction of the effect not stated beside the values
[1] = target: Protein translocase subunit SecA (Escherichia coli (strain K12)) (UniProt P10408); assay: Assay to Identify E. coli SecA ATPase Inhibitors; format: functional; conditions: 30 µM
[2] = target: T1, Ubiquitin-activating enzyme e1, putative (Leishmania donovani (strain BPK282A1)) (UniProt E9BSI1); assay: Leishmania donovani Ubiquitin Activating Enzyme (LdE1); format: functional; conditions: 30 µM
T1 sequence (whole entry): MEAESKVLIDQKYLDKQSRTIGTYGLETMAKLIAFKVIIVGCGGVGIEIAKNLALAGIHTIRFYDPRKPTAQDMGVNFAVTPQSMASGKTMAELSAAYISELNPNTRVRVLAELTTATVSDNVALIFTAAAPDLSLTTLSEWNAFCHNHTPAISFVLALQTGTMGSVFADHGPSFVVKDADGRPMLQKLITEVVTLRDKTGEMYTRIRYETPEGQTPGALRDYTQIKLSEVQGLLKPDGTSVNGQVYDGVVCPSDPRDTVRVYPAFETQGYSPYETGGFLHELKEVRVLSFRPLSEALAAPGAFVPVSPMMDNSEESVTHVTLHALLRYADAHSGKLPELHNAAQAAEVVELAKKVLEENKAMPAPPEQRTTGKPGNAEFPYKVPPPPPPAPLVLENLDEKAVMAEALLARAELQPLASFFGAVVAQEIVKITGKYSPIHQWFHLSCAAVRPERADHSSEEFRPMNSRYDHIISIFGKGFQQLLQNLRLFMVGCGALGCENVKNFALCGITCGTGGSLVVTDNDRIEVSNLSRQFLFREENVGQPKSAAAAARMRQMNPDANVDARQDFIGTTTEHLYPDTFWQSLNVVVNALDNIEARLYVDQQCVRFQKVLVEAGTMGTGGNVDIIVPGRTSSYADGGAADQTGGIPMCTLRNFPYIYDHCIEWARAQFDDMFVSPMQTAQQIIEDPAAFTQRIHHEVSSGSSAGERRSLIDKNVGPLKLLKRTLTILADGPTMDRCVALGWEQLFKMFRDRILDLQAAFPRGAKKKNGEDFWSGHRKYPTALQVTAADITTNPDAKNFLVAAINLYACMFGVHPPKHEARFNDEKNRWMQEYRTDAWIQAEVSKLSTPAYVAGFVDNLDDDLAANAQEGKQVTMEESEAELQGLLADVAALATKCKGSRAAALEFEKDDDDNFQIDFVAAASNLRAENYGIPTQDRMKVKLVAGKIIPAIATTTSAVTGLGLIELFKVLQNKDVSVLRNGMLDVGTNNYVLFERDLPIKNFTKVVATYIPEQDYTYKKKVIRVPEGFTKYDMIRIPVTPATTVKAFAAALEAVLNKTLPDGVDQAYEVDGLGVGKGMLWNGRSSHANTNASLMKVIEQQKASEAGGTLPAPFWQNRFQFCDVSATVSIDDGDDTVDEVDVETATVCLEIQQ

[3] = target: T2, Aspartate--tRNA(Asp/Asn) ligase (Mycobacterium tuberculosis (strain ATCC 25618 / H37Rv)) (UniProt P9WFW3); assay: Assay for Asp RNA synthetase-1 from Mycobacterium tuberculosis; format: functional; conditions: 30 µM; also: in the data most compounds retested in dose-response had high values
T2 sequence (whole entry): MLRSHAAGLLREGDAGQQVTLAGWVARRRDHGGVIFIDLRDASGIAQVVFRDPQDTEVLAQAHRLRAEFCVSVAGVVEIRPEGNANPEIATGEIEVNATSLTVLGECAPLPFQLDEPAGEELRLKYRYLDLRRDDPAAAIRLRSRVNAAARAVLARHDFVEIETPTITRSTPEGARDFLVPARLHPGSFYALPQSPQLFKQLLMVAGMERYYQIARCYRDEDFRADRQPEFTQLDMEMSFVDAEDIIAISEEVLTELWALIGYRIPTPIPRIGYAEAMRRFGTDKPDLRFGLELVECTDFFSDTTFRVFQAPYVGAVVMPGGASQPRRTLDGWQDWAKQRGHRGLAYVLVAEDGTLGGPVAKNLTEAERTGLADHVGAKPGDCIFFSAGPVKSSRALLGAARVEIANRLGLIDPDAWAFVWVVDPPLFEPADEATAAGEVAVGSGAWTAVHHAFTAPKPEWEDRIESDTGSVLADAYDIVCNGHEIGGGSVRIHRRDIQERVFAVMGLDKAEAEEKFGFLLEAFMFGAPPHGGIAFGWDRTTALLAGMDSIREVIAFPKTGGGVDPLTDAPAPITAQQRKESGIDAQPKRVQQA

[4] = target: AMP-activated protein kinase, AMPK (Homo sapiens) (UniProt P54646+O43741+P54619+Q9UGJ0+Q9Y478+Q13131+Q9UGI9); assay: AMP-dependent Kinase enzyme assay. An in vitro enzyme assay that detects ADP turnover that is directly proportional to AMPK activity. This uses naive AMPK that is activated during the assay with MK-8722; format: functional; conditions: 30 µM
[5] = target: Sialic acid-binding Ig-like lectin 9 (Homo sapiens) (UniProt Q9Y336); assay: Hs-Siglec9 ALPHAscreen SOP 20170721; conditions: 10 µM
Trypanosoma cruzi = assay: Trypanosoma cruzi phosphomannomutase and mannose-1-phosphate guanylyltransferase assay; format: functional; conditions: 10 µM
[6] = target: T3, Arginase-2, mitochondrial (Homo sapiens) (UniProt P78540); assay: in vitro enzyme assay to detect the production of urea directly proportional to the activity of Arginase II; format: functional; conditions: 33.3 µM; also: in the data most compounds retested in dose-response had high values
T3 sequence (whole entry): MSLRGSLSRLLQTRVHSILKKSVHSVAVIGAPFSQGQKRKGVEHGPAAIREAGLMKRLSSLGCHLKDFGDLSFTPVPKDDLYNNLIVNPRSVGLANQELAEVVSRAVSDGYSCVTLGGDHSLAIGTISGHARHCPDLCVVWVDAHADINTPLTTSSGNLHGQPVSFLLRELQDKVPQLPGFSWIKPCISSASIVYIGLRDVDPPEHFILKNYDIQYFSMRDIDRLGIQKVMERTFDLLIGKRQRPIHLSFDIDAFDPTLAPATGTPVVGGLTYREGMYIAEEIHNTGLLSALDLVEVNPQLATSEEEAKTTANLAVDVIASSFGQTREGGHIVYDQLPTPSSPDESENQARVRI

[7] = target: T4, Proteasome subunit beta (Trypanosoma cruzi) (UniProt O96673); assay: Trypanosoma cruzi proteasome chymotrypsin-like activity (TcProtChymo) assay.; also: in the data most compounds retested in dose-response had high values; format: functional; conditions: 9.37 µM
T4 sequence (whole entry): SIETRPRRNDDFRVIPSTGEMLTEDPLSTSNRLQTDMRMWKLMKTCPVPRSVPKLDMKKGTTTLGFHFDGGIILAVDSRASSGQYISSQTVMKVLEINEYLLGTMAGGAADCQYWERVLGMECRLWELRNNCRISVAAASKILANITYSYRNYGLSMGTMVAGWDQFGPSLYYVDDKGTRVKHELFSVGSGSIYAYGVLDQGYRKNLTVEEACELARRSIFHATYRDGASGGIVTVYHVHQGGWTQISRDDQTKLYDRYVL

Homo sapiens = species: Homo sapiens; assay: To identify inhibition of the IFN signalling (Jak-Stat) pathway via expression of an eGFP reporter gene under the control of an IFN-stimulated response element (ISRE) containing MxA promoter.; format: functional; conditions: 30 µM
[8] = target: Shiga toxin 2 (Escherichia coli O157:H7) (UniProt P09385+P09386); assay: E. coli 0.157:H7 Shiga Toxin SOP - stx2 screening assay; format: functional; conditions: 30 µM
[9] = target: T5, Tyrosyl-tRNA synthetase, putative (Trypanosoma cruzi (strain CL Brener)) (UniProt Q4DSP6); assay: Trypanosoma cruzi tyrosyl tRNA synthetase (TcYRS) _High Tyrosine SOP; format: functional; conditions: 30 µM; also: in the data most compounds retested in dose-response had high values
T5 sequence (whole entry): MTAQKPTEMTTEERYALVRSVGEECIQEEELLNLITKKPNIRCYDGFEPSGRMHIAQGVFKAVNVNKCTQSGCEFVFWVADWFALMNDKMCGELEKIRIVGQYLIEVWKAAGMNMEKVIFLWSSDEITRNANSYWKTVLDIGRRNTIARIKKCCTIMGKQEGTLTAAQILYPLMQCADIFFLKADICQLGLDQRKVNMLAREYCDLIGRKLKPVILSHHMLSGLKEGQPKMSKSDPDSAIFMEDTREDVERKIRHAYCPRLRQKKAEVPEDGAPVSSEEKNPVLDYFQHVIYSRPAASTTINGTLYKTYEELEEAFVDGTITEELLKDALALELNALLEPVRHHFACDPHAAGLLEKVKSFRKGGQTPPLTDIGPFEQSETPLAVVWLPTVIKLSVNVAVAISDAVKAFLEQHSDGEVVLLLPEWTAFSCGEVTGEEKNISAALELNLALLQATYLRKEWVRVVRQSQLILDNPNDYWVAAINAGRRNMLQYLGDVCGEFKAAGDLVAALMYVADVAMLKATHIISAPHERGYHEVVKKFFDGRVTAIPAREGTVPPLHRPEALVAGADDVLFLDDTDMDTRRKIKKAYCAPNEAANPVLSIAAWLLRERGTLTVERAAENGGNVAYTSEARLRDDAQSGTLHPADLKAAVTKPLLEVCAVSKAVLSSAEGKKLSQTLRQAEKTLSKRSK

[10] = target: T5, Tyrosyl-tRNA synthetase, putative (Trypanosoma cruzi (strain CL Brener)); assay: Trypanosoma cruzi tyrosyl tRNA synthetase (TcYRS) SOP; format: functional; conditions: 30 µM
[11] = target: Chromo domain-containing protein 1 (Saccharomyces cerevisiae (strain ATCC 204508 / S288c) (Baker's yeast)) (UniProt P32657); assay: ScCHD-1 Enzyme Inhibition Assay; format: functional; conditions: 30 µM; also: in the data most compounds retested in dose-response had high values
Chromo domain-containing protein 1 (Saccharomyces cerevisiae (strain ATCC 204508 / S288c) (Baker's yeast)), sequence (P32657 whole entry, the tested form may be a part): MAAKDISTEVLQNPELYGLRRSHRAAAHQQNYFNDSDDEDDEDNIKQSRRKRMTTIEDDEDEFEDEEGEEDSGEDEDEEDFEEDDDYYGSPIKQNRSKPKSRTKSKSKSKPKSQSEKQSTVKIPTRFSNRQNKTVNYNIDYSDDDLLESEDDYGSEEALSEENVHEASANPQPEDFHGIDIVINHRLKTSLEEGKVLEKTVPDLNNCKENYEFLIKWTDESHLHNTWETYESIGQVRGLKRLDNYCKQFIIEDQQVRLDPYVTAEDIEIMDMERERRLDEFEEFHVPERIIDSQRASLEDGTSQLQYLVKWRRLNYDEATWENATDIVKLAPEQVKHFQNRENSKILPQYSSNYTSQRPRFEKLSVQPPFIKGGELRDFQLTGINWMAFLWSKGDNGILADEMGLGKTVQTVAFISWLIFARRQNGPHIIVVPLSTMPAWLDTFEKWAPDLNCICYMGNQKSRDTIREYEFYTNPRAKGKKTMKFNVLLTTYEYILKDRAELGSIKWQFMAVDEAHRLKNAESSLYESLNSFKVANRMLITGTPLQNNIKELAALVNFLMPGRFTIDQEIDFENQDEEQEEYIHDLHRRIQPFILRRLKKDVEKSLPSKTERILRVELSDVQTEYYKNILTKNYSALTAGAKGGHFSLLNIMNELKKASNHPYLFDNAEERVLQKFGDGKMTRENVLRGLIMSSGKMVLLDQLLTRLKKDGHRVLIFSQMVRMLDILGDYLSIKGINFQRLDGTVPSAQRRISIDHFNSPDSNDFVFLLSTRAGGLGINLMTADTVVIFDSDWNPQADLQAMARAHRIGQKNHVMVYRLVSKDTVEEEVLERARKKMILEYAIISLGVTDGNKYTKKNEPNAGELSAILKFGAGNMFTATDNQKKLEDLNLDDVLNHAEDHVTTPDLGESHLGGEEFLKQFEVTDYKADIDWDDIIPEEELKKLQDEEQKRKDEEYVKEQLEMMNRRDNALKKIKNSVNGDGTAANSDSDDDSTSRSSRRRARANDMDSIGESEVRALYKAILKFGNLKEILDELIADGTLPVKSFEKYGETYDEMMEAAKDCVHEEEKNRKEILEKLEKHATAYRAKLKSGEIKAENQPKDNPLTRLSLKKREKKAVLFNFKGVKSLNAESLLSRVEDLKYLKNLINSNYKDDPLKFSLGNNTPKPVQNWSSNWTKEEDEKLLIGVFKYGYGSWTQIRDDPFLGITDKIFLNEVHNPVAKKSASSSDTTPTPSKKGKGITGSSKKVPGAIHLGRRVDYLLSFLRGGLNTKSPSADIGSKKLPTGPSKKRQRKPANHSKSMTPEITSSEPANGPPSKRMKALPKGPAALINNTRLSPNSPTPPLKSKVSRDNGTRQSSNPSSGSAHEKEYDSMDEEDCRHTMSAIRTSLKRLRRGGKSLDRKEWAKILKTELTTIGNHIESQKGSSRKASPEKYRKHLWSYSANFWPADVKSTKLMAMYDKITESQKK

Protein translocase subunit SecA (Escherichia coli (strain K12)), sequence (P10408 whole entry): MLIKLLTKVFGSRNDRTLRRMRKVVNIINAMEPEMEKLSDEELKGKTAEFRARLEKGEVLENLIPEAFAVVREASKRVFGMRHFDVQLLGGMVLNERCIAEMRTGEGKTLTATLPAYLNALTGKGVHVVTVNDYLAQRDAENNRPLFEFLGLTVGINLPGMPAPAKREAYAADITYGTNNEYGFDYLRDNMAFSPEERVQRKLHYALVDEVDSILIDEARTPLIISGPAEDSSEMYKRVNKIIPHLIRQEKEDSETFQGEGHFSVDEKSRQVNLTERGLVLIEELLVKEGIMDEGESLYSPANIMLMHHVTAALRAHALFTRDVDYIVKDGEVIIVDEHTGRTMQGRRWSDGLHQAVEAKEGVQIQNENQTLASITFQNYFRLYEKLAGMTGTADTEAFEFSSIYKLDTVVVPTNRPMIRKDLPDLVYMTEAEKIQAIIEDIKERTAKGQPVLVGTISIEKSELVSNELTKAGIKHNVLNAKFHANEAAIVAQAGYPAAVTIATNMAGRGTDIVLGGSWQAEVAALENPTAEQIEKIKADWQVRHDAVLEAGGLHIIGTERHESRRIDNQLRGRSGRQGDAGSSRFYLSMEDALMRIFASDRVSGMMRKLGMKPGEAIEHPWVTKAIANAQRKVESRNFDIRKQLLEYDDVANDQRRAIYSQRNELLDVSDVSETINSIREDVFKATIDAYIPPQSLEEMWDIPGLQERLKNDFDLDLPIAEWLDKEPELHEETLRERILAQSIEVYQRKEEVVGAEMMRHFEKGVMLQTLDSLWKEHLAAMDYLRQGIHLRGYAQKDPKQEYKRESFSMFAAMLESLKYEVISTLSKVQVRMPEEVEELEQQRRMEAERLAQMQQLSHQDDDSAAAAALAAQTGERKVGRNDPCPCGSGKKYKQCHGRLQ
Sialic acid-binding Ig-like lectin 9 (Homo sapiens), sequence (Q9Y336 whole entry): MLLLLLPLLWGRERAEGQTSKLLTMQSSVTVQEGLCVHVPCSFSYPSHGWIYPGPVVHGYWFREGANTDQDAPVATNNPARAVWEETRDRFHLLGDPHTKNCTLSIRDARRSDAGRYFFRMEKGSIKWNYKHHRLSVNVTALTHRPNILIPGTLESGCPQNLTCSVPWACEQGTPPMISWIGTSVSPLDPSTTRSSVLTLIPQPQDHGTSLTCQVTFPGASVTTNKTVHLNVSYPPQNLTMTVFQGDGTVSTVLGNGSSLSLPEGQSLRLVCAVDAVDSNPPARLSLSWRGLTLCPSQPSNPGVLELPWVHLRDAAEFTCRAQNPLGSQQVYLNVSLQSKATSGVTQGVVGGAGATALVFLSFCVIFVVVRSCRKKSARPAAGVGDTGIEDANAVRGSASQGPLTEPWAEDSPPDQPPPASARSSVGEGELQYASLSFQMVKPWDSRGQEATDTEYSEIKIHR

SMILES	Percent Effect [1] [%]	Percent Effect [2] [%]	Percent Effect [3] [%]	Percent Effect [4] [%]	Percent Effect [5] [%]	Percent Effect (Trypanosoma cruzi) [%]	Percent Effect [6] [%]	Percent Effect [7] [%]	Percent Effect (Homo sapiens) [%]	Percent Effect [8] [%]	Percent Effect [9] [%]	Percent Effect [10] [%]	Percent Effect [11] [%]
c1ccc(CO[C@H]2CO[C@@]3(CCN(Cc4ccoc4)C3)C2)nc1	-1.82	14.7	2.15	3.34	5.22	-1.38	-7.57	10.2	-27.8	-30.9	-1.06	12.8	-9.15
O=C1OCCC1N1CCN(C(=O)Cc2c[nH]c3ccccc23)CC1 (configuration not stated)	-0.412	18.9	6.13	-14.5	-1.41	3.49	-9.62	15.7	9.19	15.5	12.3	23.5	-11.1
COCCO[C@@H]1C[C@H]2CN(C(=O)c3ccc(C)nc3)CCN2C1	0.459	10.7	6.84	-2.91	3.06	-3.86	-51.4	8.89	-12.5	-18.6	4.17	15	-6.6
COCc1cncc2c1CCN(Cc1ccccn1)C2	-5.11	5.41	3.14	-2.9	-3.72	-0.391	4.58	14.4	2.95	-55.7	14.8	23.2	1.79
CCCN1CCN(Cc2nccn2CC)C(C)C1 (configuration not stated)	-1.91	13.5	1.06	-5.87	-10.4	-2.54	-1.67	8.54	32.2	-11.5	8.91	8.54	-3.53
Cc1cc(CN2CC[C@H]3OCC[C@@]3(C(=O)NC(C)C)C2)no1	-1.37	15.6	0.364	0.843	5.07	0.888	4.52	10.4	16.3	-28.2	5.29	11.5	-5.46
c1ccc(CN2C[C@@H]3OCCN(c4ncccn4)[C@@H]3C2)nc1	-3.31	5.33	-0.456	12.4	1.5	-4.53	-1.17	-2.73	6.09	1.03	6.38	8.97	-1.36
COc1ccc(-c2n[nH]cc2C2SCC(=O)Nc3[nH]ncc32)cc1 (configuration not stated)	-3.63	0	0.479	21.7	3.15	-3.41	-17.8	14.9	16.2	-3.31	2.13	7.79	0.161
Cc1cc(N2CCN3CCCCC3C2)n2nc(C)c(C)c2n1 (configuration not stated)	-1.84	6.94	-12.4	-4.39	-5.54	-2.43	-0.442	14.7	-15.5	4.77	4.21	10.3	-3.52
